NIH3T3 tox = kills NIH 3T3 cells | hit rate 4.3% among 94,000 | AID 1345082 | Potency, µM (series often up to 96.7 µM), for inactives: at the highest dose activity change, negative = cytotoxicity, most hits filed as inhibitors | NIH 3T3 viability, CellTiter-Glo ATP luminescence, 48-72 h; also: nearly all actives have a fitted effect of over 55% in size
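Mouse fibroblast NIH 3T3 cells, 400 per well, received compound via pintool and were incubated for 48 or 72 hr prior to CellTiter-Glo ATP luminescence measurement.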
GPT2 inh = inhibitors of human GPT2 alanine aminotransferase | Recombinant GPT2, coupled pyruvate oxidase/HRP Amplex Red fluorescence | Potency, µM (titrated, usually from 57.7 µM), for the others: at the highest dose activity change, negative = inhibition, actives largely listed as inhibitors | hit rate 0.25% among 100,000 | AID 1671188; also: nearly all actives have a fitted effect of over 60% in size
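Recombinant GPT2 (10ng/uL) with 250uM a-KG and 2mM L-alanine, 30 min at room temperature, in HEPES pH 7.5 buffer. Pyruvate detected by pyruvate oxidase/HRP/Amplex Red fluorescence after 30 min in the dark; AOA (50uM) as positive control.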
HEK293 tox = HEK 293 cell cytotoxicity. hit rate 6.6% among 94,000. AID 1345083. HEK 293 viability, ATP luminescence (CellTiter-Glo), 48-72 h. Potency, µM (top dose mostly 115 µM), without a hit: at the highest dose activity change, negative = cytotoxicity, usual class: inhibitors; also: nearly all actives have a fitted effect of over 60% in size
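Read-out: CellTiter-Glo ATP luminescence. Cells: HEK 293, 250 cells/well. Exposure: 48 or 72 hr, 37 degree Celsius.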
Luciferase inh = Photinus pyralis luciferase inhibition; hit rate 2.5% among 76,000; purified P. pyralis luciferase, luminescence, biochemical; P08659; Potency, µM (highest dose often 115 µM), hits mostly inhibitors; also: nearly all actives have a fitted effect of over 65% in size
Target sequence (P08659 whole entry, looked up): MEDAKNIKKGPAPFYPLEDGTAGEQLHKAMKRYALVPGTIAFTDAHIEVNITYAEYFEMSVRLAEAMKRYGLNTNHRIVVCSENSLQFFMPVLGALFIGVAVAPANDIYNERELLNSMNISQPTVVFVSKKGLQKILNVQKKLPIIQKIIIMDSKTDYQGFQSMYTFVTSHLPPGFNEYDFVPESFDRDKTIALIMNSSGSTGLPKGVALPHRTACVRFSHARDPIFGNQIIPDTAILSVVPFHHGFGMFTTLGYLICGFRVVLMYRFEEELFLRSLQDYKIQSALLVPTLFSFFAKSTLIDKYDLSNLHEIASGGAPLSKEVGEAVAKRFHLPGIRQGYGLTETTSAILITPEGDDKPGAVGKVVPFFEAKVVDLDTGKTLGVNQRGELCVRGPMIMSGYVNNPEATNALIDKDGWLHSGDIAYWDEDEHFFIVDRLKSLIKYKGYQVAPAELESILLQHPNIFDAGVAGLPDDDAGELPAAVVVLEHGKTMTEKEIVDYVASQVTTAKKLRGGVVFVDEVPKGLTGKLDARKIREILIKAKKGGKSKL
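Luminescence read by CCD imaging after purified firefly luciferase (10nM final) was added to substrate buffer holding 10uM D-luciferin and 10uM ATP, pH 7.5, pre-dosed with compound.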
hNpr1 antagonist = antagonists of human natriuretic peptide receptor Npr1; P16066; HEK293 hNpr1 GloSensor cGMP, ANP-stimulated luminescence; Potency, µM (top dose mostly 46.3 µM), for inactives: top-dose activity change, negative = inhibition, actives largely listed as inhibitors; hit rate 1.6% among 76,000; AID 1347048; calls by dose curve; also: nearly all actives have a fitted effect of over 60% in size
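Compound pre-incubated 30 min at room temperature on GloSensor-loaded HEK293 cells stably carrying hNpr1 and the pGS-40F cGMP biosensor. Stimulation uses hNppA at 0.1 nM final; luminescence is taken at baseline and 20 min post-agonist.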
Active calls of the source: *; [ ] = another dose, or the depositor's remark. In the library only some 10% were active in any assay of this set; here they are far more common. Unless noted, calls follow the shape of the dose curve; as a rule, active = well fitted curve in the direction sought with a large enough effect; inconclusive = small, poorly fitted or top-dose-only effect, or another doubt; inactive = no such curve, though single readings can be large; an effect the other way counts as inactive or inconclusive. % is scaled to controls: 0 for no effect and ±100 for the full control effect; potency is read from the fitted curve at half-maximal effect.

What do the screens show for `CN1CCOc2c(C(=O)NCCc3cnc[nH]3)cc(-c3cccc4[nH]ccc34)cc21`?
NIH3T3 tox: 89.1µM*; GPT2 inh: inactive; HEK293 tox: inconclusive; Luciferase inh: inconclusive; hNpr1 antagonist: -0.8%[70.6 µM]

Results for Cn1cc(-c2nc(N3CCOCC3)cc3c2CN(CC2CC2)C3=O)cn1 ?
NIH3T3 tox: 10µM*; GPT2 inh: 1.6%[88.5 µM]; HEK293 tox: -17.2%[172 µM]; Luciferase inh: inactive; hNpr1 antagonist: 6.3%[70.6 µM]

What do the screens show for `O=C(CNC(=O)c1cccc(-c2ccc(C(F)(F)F)cc2)c1)NCc1cccs1`?
NIH3T3 tox: inconclusive; GPT2 inh: inactive; HEK293 tox: 39.8µM*

How did O=C(c1cc(F)ccc1F)N1CCC(n2cc(-c3nc(-c4ccccc4)no3)nn2)CC1 do in these assays?
NIH3T3 tox: inconclusive; GPT2 inh: inactive; HEK293 tox: inconclusive; Luciferase inh: inactive; hNpr1 antagonist: -30.5%

Results for Cc1cc(F)ccc1OC1CN(CCC(C)C)C1 ?
NIH3T3 tox: 1.7%[138 µM]; GPT2 inh: inactive; HEK293 tox: inactive; Luciferase inh: inactive; hNpr1 antagonist: 4.6%[70.6 µM]

Results for O=C(NCCc1ccccc1)C1CN(C2CCCC2)C(=O)N1 (stereo unspecified) ?
NIH3T3 tox: -6.7%[138 µM]; GPT2 inh: inactive; HEK293 tox: 4.5%[172 µM]

How did CC(C)C1CNC(Cc2ccccc2)CN1C(=O)OC(C)(C)C (stereo unspecified) do in these assays?
NIH3T3 tox: -14.8%[138 µM]; GPT2 inh: 2.4%[88.5 µM]; HEK293 tox: inconclusive

How did COCC1CN(C)CC12CCN(C(=O)Cc1ccc(OC)cc1)CC2 (stereo unspecified) do in these assays?
NIH3T3 tox: -10.0%; GPT2 inh: 2.4%; HEK293 tox: inconclusive; Luciferase inh: inactive; hNpr1 antagonist: -1.5%

What do the screens show for `Cc1ccc(NC2=N[C@H]3[C@@H](O)[C@H](O)C[C@H](C(=O)N(C)Cc4ccccc4)[C@H]3S2)cc1`?
NIH3T3 tox: -0.6%[174 µM]; GPT2 inh: inconclusive; HEK293 tox: 3.4%[172 µM]; Luciferase inh: 31.6µM*; hNpr1 antagonist: -3.3%[70.6 µM]

What do the screens show for `O=C(CNC(=O)c1cccc(-c2ccc(C(F)(F)F)cc2)c1)NCC(F)F`?
NIH3T3 tox: inconclusive; GPT2 inh: -6.5%; HEK293 tox: inconclusive

What do the screens show for `COC(=O)c1ccc2c(c1)nc1n2[C@@H](CNCc2ccc3c(c2)OCO3)COC1`?
NIH3T3 tox: inconclusive; GPT2 inh: -16.7%[88.5 µM]; HEK293 tox: inconclusive; Luciferase inh: inactive; hNpr1 antagonist: inconclusive

What do the screens show for `O=C(Nc1ccc2c(N3CCCC3)ncnc2c1)c1c(F)cccc1F`?
NIH3T3 tox: inconclusive; GPT2 inh: -3.4%; HEK293 tox: inconclusive; Luciferase inh: inactive; hNpr1 antagonist: -11.0%

Results for Cc1ccc(NC(=O)c2ccc3c(c2)N(S(C)(=O)=O)CC3)cc1 ?
NIH3T3 tox: -18.9%; GPT2 inh: inactive; HEK293 tox: inconclusive; Luciferase inh: 1.26µM*; hNpr1 antagonist: inconclusive

What do the screens show for `Cc1nn(-c2ccc(F)cc2)c(Oc2cccc(F)c2)c1CCC(=O)N1CCSCC1`?
NIH3T3 tox: inconclusive; GPT2 inh: inactive; HEK293 tox: 35.5µM*; Luciferase inh: inactive; hNpr1 antagonist: -17.4%

Results for COc1ccc(C(=O)N2C[C@@H](F)[C@@H](OCc3nc4ccccc4o3)C2)cc1 ?
NIH3T3 tox: -29.9%[174 µM]; GPT2 inh: -12.5%[88.5 µM]; HEK293 tox: 100µM*; Luciferase inh: inactive; hNpr1 antagonist: 0.5%[70.6 µM]

Results for COc1cc(C(=O)NC2CCN(c3cc(-c4ccc(Cl)cc4)[nH]n3)C2)cc(OC)c1OC (stereo unspecified) ?
NIH3T3 tox: inconclusive; GPT2 inh: inconclusive; HEK293 tox: inconclusive; Luciferase inh: inactive; hNpr1 antagonist: -1.5%

Results for O=C(c1cccs1)N1CCCC(n2cc(-c3nc(-c4ccccc4)no3)nn2)C1 (stereo unspecified) ?
NIH3T3 tox: inconclusive; GPT2 inh: inactive; HEK293 tox: inconclusive; Luciferase inh: 35.5µM*; hNpr1 antagonist: inconclusive

What do the screens show for `COC(=O)[C@@H]1Cc2c([nH]c3ccccc23)[C@@H]2C[C@@H](NCCNC(C)=O)C[C@@H](c3ccc(F)c(F)c3)N12`?
NIH3T3 tox: 31.6µM*; GPT2 inh: 1.4%; HEK293 tox: 31.6µM*; Luciferase inh: inactive; hNpr1 antagonist: 5.1%
